Laboratory results published in PubChem BioAssay (NCI).
“And” between values parts separate entries of the source, which are not always exact repeats. Identical values can stand only once. The panel holds about 79,000 compounds, 15% with a hit somewhere; the sample as a whole holds those more often. The source holds several records for some structures; these can differ, active in one and inactive in another. The source made the active and inactive calls. Rule as the data show it: active = growth inhibition above about 70%; inactive = the rest.

Columns and labels:
[1] = NCI Yeast Anticancer Drug Screen. Data for the wt1 strain (AID 149);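 also: 0% = growth of vehicle-treated wt1 cultures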; conditions: S. cerevisiae wt1 strain (SPY 50644) growth inhibition, stronger effect = higher value
Method in brief: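 wt1 yeast, compound-treated; % growth inhibition vs vehicle control.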

[2] = NCI Yeast Anticancer Drug Screen. Data for the rad50EPP+ strain (AID 151);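 also: 0% = growth of vehicle-treated control cultures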; conditions: S. cerevisiae rad50 mutant strain, stronger effect = higher value
Method in brief: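 Measured: growth inhibition of rad50EPP+ yeast. Reference: vehicle-treated controls. Screen uses strains with defined genetic alterations in DNA damage repair or cell cycle control.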

[3] = NCI Yeast Anticancer Drug Screen. Data for the mgt1 strain (AID 153); conditions: S. cerevisiae mgt1 mutant growth inhibition, stronger effect = higher value
Method in brief: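 Compounds were applied to mgt1 mutant yeast, and growth was then compared against vehicle-treated control cultures to give percent inhibition.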

[4] = NCI Yeast Anticancer Drug Screen. Data for the rad50 strain (AID 155);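 also: 0% = growth of vehicle-only cultures of the same strain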; conditions: S. cerevisiae rad50 strain growth inhibition, stronger effect = higher value
Method in brief: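 Genetically altered yeast (DNA repair pathway); compound treatment; growth inhibition vs vehicle ctrl.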

[5] = NCI Yeast Anticancer Drug Screen. Data for the mec2-1 strain (AID 157); conditions: S. cerevisiae mec2-1 strain, stronger effect = higher value
Method in brief: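 Compounds were applied to mec2-1 yeast cells. Their growth was then compared with that of vehicle-treated cultures to give growth inhibition.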

[6] = NCI Yeast Anticancer Drug Screen. Data for the rad14 strain (AID 159);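 also: 0% = growth of vehicle-treated control cultures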; conditions: S. cerevisiae rad14 strain growth inhibition, stronger effect = higher value
Method in brief: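 Test compounds were applied to a repair-deficient yeast strain. Its growth was then compared with that of cultures given vehicle alone, and inhibition was expressed relative to those controls.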

[7] = NCI Yeast Anticancer Drug Screen. Data for the sgs1 mgt1 strain (AID 161);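 also: 0% = growth of cultures given vehicle only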; conditions: S. cerevisiae sgs1 mgt1 strain, stronger effect = higher value
Method in brief: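 This yeast growth screen uses a strain with defined DNA-repair lesions; compound-treated growth is compared with vehicle-treated growth.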

[8] = NCI Yeast Anticancer Drug Screen. Data for the CLN2oe strain (AID 163);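 also: 0% = growth of vehicle-only control cultures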; conditions: S. cerevisiae CLN2oe strain, stronger effect = higher value
Method in brief: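 Cells of an engineered yeast line with disturbed cell-cycle regulation are treated with compound. Inhibition of growth is then calculated relative to the vehicle-treated reference.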

[9] = NCI Yeast Anticancer Drug Screen. Data for the cln2 rad14 strain (AID 165);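 also: 0% = growth equal to vehicle treated cultures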; conditions: S. cerevisiae cln2 rad14 strain, stronger effect = higher value
Method in brief: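 Strain: cln2 rad14 yeast, altered in cell cycle control and DNA damage repair. Read-out: growth inhibition vs vehicle.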

[10] = NCI Yeast Anticancer Drug Screen. Data for the bub3 strain (AID 167); conditions: S. cerevisiae bub3 mutant strain, stronger effect = higher value
Method in brief: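 Yeast carrying a defined mutation is treated with each compound, and growth is compared with that of vehicle-exposed cells to give inhibition.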

[11] = NCI Yeast Anticancer Drug Screen. Data for the wt2 strain (AID 169);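 also: 0% = growth of vehicle-treated yeast cultures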; conditions: S. cerevisiae wt2 strain growth inhibition, stronger effect = higher value
Method in brief: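 Growth of compound-treated yeast is measured and expressed as inhibition relative to vehicle-only controls.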

[12] = NCI Yeast Anticancer Drug Screen. Data for the sgs1 strain (AID 173);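 also: 0% = growth of vehicle-only control cultures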; conditions: S. cerevisiae sgs1 mutant, stronger effect = higher value
Method in brief: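 Strain with an altered DNA repair or cell cycle pathway exposed to compound. Growth then measured. Value = inhibition versus vehicle control.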

[13] = NCI Yeast Anticancer Drug Screen. Data for the mlh1 rad18 strain (AID 175); conditions: S. cerevisiae mlh1 rad18 strain growth inhibition, stronger effect = higher value
Method in brief: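 A repair-deficient yeast strain is exposed to test compound, and growth is scored relative to vehicle-treated controls.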

[14] = NCI Yeast Anticancer Drug Screen. Data for the rad18 strain (AID 177); conditions: S. cerevisiae rad18 mutant growth inhibition, stronger effect = higher value
Method in brief: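 DNA-repair-defective yeast; compound treatment; growth inhibition scored against vehicle.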

[15] = at 5.0 µM (retest, dose inferred, filed as 0.5)
[16] = at 50.0 µM (retest, dose inferred, filed as 5.0)

Measured: growth inhibition

Cc1nc2ccc(Br)cc2c(=O)n1-c1ccc(NC2OCC(O)C(O)C2O)cc1 (stereo not drawn)
73.2% (active) and -5.1% (inactive): [10]; at 50.0 µM
active: [1]; at 100.0 µM 70% | [3]; at 100.0 µM 81% | [4]; at 100.0 µM 86% | [5]; at 100.0 µM 90% | [6]; at 100.0 µM 79% | [10]; at 100.0 µM 90% | [11]; at 100.0 µM 86% | [12]; at 100.0 µM 89% | [13]; [16] 79% | [14]; at 100.0 µM 91%
inactive: [1]; at 1.2 µM 3% | [1]; at 3.7 µM 9% | [1]; at 11.0 µM 12% | [1]; at 33.0 µM 32% | [2]; at 1.2 µM 1% | [2]; at 3.7 µM -1% | [2]; at 11.0 µM -1% | [2]; at 33.0 µM 5% | [2]; at 100.0 µM 13% | [3]; at 1.2 µM 6% | [3]; at 3.7 µM 9% | [3]; at 11.0 µM 24% | [3]; at 33.0 µM 41% | [4]; at 1.2 µM -3% | [4]; at 3.7 µM 17% | [4]; [15] 11% | [4]; at 11.0 µM 14% | [4]; at 33.0 µM 53% | [4]; [16] 0% | [4]; at 50.0 µM 62.1% and 46.9% | [5]; at 1.2 µM 12% | [5]; at 3.7 µM 14% | [5]; [15] 1% | [5]; at 11.0 µM 23% | [5]; at 33.0 µM 54% | [5]; [16] 45% | [5]; at 50.0 µM 38.2% and 56.2% | [6]; at 1.2 µM 4% | [6]; at 3.7 µM 5% | [6]; at 11.0 µM 14% | [6]; at 33.0 µM 32% | [7]; [15] -3% | [7]; [16] 34% | [7]; at 50.0 µM 64% and 0.15% | [8]; at 1.2 µM 5% | [8]; at 3.7 µM 11% | [8]; at 11.0 µM 14% | [8]; at 33.0 µM 39% | [8]; at 100.0 µM 48% | [9]; [15] -3% | [9]; [16] 53% | [9]; at 50.0 µM -15.2% and 12.8% | [10]; at 1.2 µM 4% | [10]; at 3.7 µM 8% | [10]; [15] 7% | [10]; at 11.0 µM 17% | [10]; at 33.0 µM 49% | [10]; [16] 60% | [11]; at 1.2 µM 1% | [11]; at 3.7 µM 4% | [11]; at 11.0 µM 14% | [11]; at 33.0 µM 43% | [12]; at 1.2 µM 6% | [12]; at 3.7 µM 12% | [12]; at 11.0 µM 25% | [12]; at 33.0 µM 61% | [13]; [15] -38% | [13]; at 50.0 µM 62.4% and 13.8% | [14]; at 1.2 µM 4% | [14]; at 3.7 µM 6% | [14]; at 11.0 µM 18% | [14]; at 33.0 µM 55%
